{"source": "the supplement of paper PMC11001985", "note": "A number with no mark means an inactive call.", "data": [{"compound": "C#CCNC(=O)CCSSCCC(=O)NCCc1ccc(C=O)c(C=O)c1", "assay": "lysine labeling ratio R10:1 (500 µM / 50 µM probe), SILAC-ABPP in living cells; higher = lower intrinsic lysine reactivity toward the probe, active = 2 or less", "conditions": "HeLa; probe concentrations 500 vs 50 µM", "method_in_brief": "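With forward and reverse label swaps, light and heavy SILAC HeLa cells, alive and in PBS at room temperature, were exposed to either 500 µM or 50 µM of an alkyne-tagged lysine probe bearing a disulfide link. After mixing, lysates were clicked to biotin-azide, cut with trypsin, pulled down on neutravidin, freed with DTT, alkylated and analysed on a TIMS-TOF Pro by LC-MS/MS. The per-lysine value R is the median over forward and reverse replicates of the filtered median high-probe/low-probe MS1 peptide ratio. It is capped at 20.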", "values": [{"target": "LAMC1 (lysine site: K1258) (UniProt P11047)", "sequence (P11047 whole entry)": "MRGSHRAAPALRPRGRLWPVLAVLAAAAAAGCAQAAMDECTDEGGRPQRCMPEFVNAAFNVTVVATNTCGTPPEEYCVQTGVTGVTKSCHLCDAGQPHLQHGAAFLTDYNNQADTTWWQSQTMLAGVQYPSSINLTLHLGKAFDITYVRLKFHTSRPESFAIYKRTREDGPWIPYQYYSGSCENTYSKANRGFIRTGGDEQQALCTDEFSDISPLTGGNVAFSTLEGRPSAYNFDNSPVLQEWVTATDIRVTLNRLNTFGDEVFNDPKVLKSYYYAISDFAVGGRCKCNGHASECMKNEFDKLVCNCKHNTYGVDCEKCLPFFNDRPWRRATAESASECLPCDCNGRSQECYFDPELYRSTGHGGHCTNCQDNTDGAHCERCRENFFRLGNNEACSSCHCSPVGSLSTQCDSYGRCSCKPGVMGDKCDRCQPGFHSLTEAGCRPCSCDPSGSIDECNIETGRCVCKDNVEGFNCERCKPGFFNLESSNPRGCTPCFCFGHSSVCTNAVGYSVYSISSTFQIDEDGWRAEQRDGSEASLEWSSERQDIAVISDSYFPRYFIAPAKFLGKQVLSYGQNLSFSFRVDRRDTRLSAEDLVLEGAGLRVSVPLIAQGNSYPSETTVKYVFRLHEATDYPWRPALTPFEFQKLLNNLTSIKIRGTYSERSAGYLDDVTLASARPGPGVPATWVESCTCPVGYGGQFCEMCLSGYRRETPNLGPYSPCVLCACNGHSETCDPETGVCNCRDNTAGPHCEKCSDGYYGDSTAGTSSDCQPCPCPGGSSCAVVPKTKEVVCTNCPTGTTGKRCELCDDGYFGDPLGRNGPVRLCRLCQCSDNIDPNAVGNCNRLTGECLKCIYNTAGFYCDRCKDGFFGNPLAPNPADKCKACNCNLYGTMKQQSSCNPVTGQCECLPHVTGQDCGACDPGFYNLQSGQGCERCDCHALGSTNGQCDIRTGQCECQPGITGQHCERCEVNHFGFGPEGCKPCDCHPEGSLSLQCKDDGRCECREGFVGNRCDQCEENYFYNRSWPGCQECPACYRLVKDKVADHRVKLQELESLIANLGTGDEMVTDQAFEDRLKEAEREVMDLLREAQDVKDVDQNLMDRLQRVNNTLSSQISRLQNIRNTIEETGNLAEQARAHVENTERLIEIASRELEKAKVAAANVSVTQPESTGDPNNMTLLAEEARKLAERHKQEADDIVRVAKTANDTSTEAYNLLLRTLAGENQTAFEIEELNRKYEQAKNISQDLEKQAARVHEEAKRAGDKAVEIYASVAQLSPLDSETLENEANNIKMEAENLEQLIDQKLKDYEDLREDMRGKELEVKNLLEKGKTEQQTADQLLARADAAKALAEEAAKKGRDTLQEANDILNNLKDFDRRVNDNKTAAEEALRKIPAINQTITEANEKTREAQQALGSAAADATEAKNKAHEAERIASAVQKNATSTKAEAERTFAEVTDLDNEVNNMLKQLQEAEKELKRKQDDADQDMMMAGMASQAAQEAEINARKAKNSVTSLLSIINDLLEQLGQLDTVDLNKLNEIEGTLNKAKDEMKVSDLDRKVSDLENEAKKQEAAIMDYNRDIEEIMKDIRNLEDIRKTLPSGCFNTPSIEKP", "lysine labeling ratio R10:1": "1.54 (active)"}, {"target": "NEGR1 (lysine site: K98) (UniProt Q7Z3B1)", "sequence (Q7Z3B1 whole entry, looked up)": "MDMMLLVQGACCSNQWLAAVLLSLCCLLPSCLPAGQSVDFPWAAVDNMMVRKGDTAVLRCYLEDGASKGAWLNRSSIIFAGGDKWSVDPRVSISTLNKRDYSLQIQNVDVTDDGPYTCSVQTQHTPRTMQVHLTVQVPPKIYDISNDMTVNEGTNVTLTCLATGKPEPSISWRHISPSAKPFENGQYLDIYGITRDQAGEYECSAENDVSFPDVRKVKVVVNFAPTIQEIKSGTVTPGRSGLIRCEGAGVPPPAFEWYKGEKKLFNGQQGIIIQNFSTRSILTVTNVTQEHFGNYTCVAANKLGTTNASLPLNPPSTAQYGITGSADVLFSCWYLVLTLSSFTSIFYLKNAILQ", "lysine labeling ratio R10:1": 5.29}, {"target": "RCC2 (lysine site: K124) (UniProt Q9P258)", "sequence (Q9P258 whole entry)": "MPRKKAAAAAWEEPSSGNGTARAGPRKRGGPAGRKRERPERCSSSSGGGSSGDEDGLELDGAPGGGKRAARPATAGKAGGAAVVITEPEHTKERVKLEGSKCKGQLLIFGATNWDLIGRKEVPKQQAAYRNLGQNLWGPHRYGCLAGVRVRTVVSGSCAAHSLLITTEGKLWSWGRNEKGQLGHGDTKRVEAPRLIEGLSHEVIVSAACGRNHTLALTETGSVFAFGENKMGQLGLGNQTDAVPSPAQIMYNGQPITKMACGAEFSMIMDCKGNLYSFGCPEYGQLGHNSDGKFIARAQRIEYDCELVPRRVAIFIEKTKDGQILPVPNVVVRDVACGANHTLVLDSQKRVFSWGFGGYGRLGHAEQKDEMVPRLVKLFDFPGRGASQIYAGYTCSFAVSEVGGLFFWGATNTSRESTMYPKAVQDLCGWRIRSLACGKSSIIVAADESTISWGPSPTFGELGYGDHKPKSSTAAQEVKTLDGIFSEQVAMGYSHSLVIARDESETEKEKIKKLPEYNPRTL", "lysine labeling ratio R10:1": "1.8 (active)"}, {"target": "UniProt Q32P28 (lysine site: K662)", "sequence (Q32P28 whole entry)": "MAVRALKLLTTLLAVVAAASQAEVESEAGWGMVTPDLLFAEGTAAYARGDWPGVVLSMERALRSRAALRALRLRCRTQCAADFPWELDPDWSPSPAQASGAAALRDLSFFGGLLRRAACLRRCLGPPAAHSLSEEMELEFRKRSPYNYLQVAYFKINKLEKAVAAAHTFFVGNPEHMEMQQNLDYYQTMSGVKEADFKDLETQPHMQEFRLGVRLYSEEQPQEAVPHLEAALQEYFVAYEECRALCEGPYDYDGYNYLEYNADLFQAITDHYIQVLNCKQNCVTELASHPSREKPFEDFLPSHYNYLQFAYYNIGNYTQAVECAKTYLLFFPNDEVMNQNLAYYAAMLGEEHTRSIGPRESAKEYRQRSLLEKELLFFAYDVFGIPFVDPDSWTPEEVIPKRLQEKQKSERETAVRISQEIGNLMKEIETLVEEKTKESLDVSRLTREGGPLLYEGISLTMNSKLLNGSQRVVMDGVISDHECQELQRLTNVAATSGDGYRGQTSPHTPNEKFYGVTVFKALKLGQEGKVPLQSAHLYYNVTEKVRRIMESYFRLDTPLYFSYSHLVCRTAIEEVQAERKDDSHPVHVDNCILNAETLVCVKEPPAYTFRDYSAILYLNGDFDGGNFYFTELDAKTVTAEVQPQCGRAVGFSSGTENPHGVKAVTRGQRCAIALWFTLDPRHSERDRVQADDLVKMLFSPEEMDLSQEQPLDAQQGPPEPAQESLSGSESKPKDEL", "lysine labeling ratio R10:1": 5.32}, {"target": "PAICS (lysine site: K247) (UniProt P22234)", "sequence (P22234 whole entry)": "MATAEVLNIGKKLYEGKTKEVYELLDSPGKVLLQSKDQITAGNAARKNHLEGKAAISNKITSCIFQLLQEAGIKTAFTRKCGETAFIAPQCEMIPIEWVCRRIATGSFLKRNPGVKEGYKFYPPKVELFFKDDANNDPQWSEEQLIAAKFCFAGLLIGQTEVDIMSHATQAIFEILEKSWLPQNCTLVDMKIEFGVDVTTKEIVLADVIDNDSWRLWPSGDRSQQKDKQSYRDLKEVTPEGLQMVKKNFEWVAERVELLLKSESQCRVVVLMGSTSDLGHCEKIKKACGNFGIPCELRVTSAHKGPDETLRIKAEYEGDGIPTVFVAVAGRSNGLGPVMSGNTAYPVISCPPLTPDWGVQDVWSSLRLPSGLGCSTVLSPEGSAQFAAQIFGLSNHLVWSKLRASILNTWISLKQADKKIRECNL", "lysine labeling ratio R10:1": "1.41 (active)"}, {"target": "PLOD2 (lysine site: K593) (UniProt O00469)", "sequence (O00469 whole entry)": "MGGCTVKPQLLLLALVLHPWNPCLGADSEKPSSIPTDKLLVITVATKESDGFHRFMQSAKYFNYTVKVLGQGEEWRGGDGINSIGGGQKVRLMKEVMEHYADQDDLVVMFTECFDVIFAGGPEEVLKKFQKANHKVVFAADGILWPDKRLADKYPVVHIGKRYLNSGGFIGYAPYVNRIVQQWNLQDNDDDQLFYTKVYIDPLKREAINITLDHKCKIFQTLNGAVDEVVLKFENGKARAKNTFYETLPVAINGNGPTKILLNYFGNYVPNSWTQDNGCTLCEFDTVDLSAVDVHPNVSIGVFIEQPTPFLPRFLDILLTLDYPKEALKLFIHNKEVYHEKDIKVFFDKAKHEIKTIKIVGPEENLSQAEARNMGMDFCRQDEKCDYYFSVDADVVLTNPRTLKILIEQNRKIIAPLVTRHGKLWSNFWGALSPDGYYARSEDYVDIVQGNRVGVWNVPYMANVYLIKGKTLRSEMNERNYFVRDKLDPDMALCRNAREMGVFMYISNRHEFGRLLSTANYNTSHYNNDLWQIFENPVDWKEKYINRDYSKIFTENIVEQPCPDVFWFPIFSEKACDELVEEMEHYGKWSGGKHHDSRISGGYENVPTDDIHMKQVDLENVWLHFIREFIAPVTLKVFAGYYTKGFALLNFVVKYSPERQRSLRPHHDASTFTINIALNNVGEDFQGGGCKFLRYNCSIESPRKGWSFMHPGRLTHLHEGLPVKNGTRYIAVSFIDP", "lysine labeling ratio R10:1": "1.21 (active)"}, {"target": "CDH13 (lysine site: K178) (UniProt P55290)", "lysine labeling ratio R10:1": 7.63}, {"target": "RPS19 (lysine site: K7) (UniProt P39019)", "lysine labeling ratio R10:1": 4.55}, {"target": "ANXA1 (lysine site: K214) (UniProt P04083)", "lysine labeling ratio R10:1": 6.33}, {"target": "GALNT2 (lysine site: K103) (UniProt Q10471)", "lysine labeling ratio R10:1": 2.75}, {"target": "UniProt Q9UII2 (lysine site: K49)", "sequence (Q9UII2 whole entry)": "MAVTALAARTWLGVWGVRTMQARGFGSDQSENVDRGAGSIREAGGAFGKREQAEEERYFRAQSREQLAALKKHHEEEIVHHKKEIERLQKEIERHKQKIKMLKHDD", "lysine labeling ratio R10:1": 3.39}, {"target": "LDLR (lysine site: K596) (UniProt P01130)", "lysine labeling ratio R10:1": "1.28 (active)"}, {"target": "UniProt P21589 (lysine site: K67)", "lysine labeling ratio R10:1": 2.8}, {"target": "CRIM1 (lysine site: K171) (UniProt Q9NZV1)", "lysine labeling ratio R10:1": 2.01}, {"target": "RPL3 (lysine site: K229) (UniProt P39023)", "lysine labeling ratio R10:1": "1.36 (active)"}, {"target": "LAMC1 (lysine site: K1041) (UniProt P11047)", "lysine labeling ratio R10:1": 2.18}, {"target": "UniProt Q99623 (lysine site: K216)", "sequence (Q99623 whole entry)": "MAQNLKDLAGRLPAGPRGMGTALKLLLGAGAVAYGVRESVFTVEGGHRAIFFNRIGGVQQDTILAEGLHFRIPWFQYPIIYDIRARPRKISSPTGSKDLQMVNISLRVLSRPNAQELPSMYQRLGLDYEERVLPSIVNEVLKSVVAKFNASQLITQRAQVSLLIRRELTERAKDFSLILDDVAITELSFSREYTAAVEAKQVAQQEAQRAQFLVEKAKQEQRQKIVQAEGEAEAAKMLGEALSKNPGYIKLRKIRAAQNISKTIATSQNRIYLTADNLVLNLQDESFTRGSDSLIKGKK", "lysine labeling ratio R10:1": 2.79}]}]}
